# From PubChem BioAssay (NCI)
# About 79,000 compounds went through this panel and 15% of them were active in at least one assay; those are over-represented in the sample as a whole. Values without a mark were called inactive. Active and inactive are the calls of the source. No stated cut-off is given here; in the data, active means growth inhibition above about 70%; inactive means the rest.
# Key:
# [1] = NCI Yeast Anticancer Drug Screen. Data for the rad52 strain (AID 147);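 further: 0% = growth of vehicle-treated control cultures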; settings: S. cerevisiae rad52 mutant growth inhibition, hits give high values
# Procedure, shortened: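 Growth of repair-deficient yeast cells was compared between compound-treated and vehicle-treated cultures to give percent inhibition.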
# [2] = NCI Yeast Anticancer Drug Screen. Data for the wt1 strain (AID 149);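 further: 0% = growth of vehicle-treated wt1 cultures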; settings: S. cerevisiae wt1 strain (SPY 50644) growth inhibition, hits give high values
# Procedure, shortened: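 Yeast wt1 strain exposed to compounds; growth inhibition measured relative to vehicle-treated controls.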
# [3] = NCI Yeast Anticancer Drug Screen. Data for the rad50EPP+ strain (AID 151);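 further: 0% = growth of vehicle-treated control cultures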; settings: S. cerevisiae rad50 mutant strain, hits give high values
# Procedure, shortened: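 Measured: growth inhibition of rad50EPP+ yeast. Reference: vehicle-treated controls. Screen uses strains with defined genetic alterations in DNA damage repair or cell cycle control.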
# [4] = NCI Yeast Anticancer Drug Screen. Data for the mgt1 strain (AID 153); settings: S. cerevisiae mgt1 mutant growth inhibition, hits give high values
# Procedure, shortened: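 Compounds were applied to mgt1 mutant yeast, and growth was then compared against vehicle-treated control cultures to give percent inhibition.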
# [5] = NCI Yeast Anticancer Drug Screen. Data for the rad50 strain (AID 155);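 further: 0% = growth of vehicle-only cultures of the same strain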; settings: S. cerevisiae rad50 strain growth inhibition, hits give high values
# Procedure, shortened: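 Yeast carrying a defined DNA repair defect were exposed to test compounds, and growth was compared with vehicle-treated controls to give percent inhibition.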
# [6] = NCI Yeast Anticancer Drug Screen. Data for the mec2-1 strain (AID 157); settings: S. cerevisiae mec2-1 strain, hits give high values
# Procedure, shortened: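 Compounds were applied to mec2-1 yeast cells. Their growth was then compared with that of vehicle-treated cultures to give growth inhibition.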
# [7] = NCI Yeast Anticancer Drug Screen. Data for the rad14 strain (AID 159);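 further: 0% = growth of vehicle-treated control cultures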; settings: S. cerevisiae rad14 strain growth inhibition, hits give high values
# Procedure, shortened: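 Yeast cells carrying a defined DNA-repair defect were exposed to compounds, and growth inhibition was calculated relative to vehicle-treated control cultures.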
# [8] = NCI Yeast Anticancer Drug Screen. Data for the sgs1 mgt1 strain (AID 161);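 further: 0% = growth of cultures given vehicle only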; settings: S. cerevisiae sgs1 mgt1 strain, hits give high values
# Procedure, shortened: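 This yeast growth screen uses a strain with defined DNA-repair lesions; compound-treated growth is compared with vehicle-treated growth.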
# [9] = NCI Yeast Anticancer Drug Screen. Data for the CLN2oe strain (AID 163);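 further: 0% = growth of vehicle-only control cultures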; settings: S. cerevisiae CLN2oe strain, hits give high values
# Procedure, shortened: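 Cells of an engineered yeast line with disturbed cell-cycle regulation are treated with compound. Inhibition of growth is then calculated relative to the vehicle-treated reference.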
# [10] = NCI Yeast Anticancer Drug Screen. Data for the cln2 rad14 strain (AID 165);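 further: 0% = growth equal to vehicle treated cultures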; settings: S. cerevisiae cln2 rad14 strain, hits give high values
# Procedure, shortened: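 Strain: cln2 rad14 yeast, altered in cell cycle control and DNA damage repair. Read-out: growth inhibition vs vehicle.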
# [11] = NCI Yeast Anticancer Drug Screen. Data for the bub3 strain (AID 167); settings: S. cerevisiae bub3 mutant strain, hits give high values
# Procedure, shortened: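 Compounds were applied to a genetically altered yeast strain carrying a cell-cycle control defect. Growth inhibition was scored against vehicle-treated controls.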
# [12] = NCI Yeast Anticancer Drug Screen. Data for the wt2 strain (AID 169);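 further: 0% = growth of vehicle-treated yeast cultures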; settings: S. cerevisiae wt2 strain growth inhibition, hits give high values
# Procedure, shortened: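 Growth of compound-treated yeast is measured and expressed as inhibition relative to vehicle-only controls.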
# [13] = NCI Yeast Anticancer Drug Screen. Data for the mlh1 strain (AID 171);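 further: 0% = growth of vehicle-treated control cultures of the same strain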; settings: S. cerevisiae mlh1 strain growth inhibition, hits give high values
# Procedure, shortened: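 Test agents were incubated with yeast bearing a defined DNA damage repair or cell cycle control alteration; values are growth inhibition normalised to vehicle-treated cultures.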
# [14] = NCI Yeast Anticancer Drug Screen. Data for the sgs1 strain (AID 173);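 further: 0% = growth of vehicle-only control cultures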; settings: S. cerevisiae sgs1 mutant, hits give high values
# Procedure, shortened: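 Strain with an altered DNA repair or cell cycle pathway exposed to compound. Growth then measured. Value = inhibition versus vehicle control.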
# [15] = NCI Yeast Anticancer Drug Screen. Data for the mlh1 rad18 strain (AID 175); settings: S. cerevisiae mlh1 rad18 strain growth inhibition, hits give high values
# Procedure, shortened: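 A repair-deficient yeast strain is exposed to test compound, and growth is scored relative to vehicle-treated controls.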
# [16] = NCI Yeast Anticancer Drug Screen. Data for the rad18 strain (AID 177); settings: S. cerevisiae rad18 mutant growth inhibition, hits give high values
# Procedure, shortened: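 DNA-repair-defective yeast; compound treatment; growth inhibition scored against vehicle.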
# [17] = at 5.0 µM (retest, dose inferred, filed as 0.5)
# [18] = at 50.0 µM (retest, dose inferred, filed as 5.0)
compound,measurement,setting,value
CC(=O)O/N=C1C=C/C(=C(/C#N)c2ccccc2)C=C/1C,growth inhibition,[1]; at 1.2 µM,6%
same,growth inhibition,[1]; at 3.7 µM,15%
same,growth inhibition,[1]; at 11.0 µM,63%
same,growth inhibition,[1]; at 33.0 µM,99% (active)
same,growth inhibition,[1]; at 100.0 µM,96% (active)
same,growth inhibition,[2]; at 1.2 µM,3%
same,growth inhibition,[2]; at 3.7 µM,5%
same,growth inhibition,[2]; at 11.0 µM,24%
same,growth inhibition,[2]; at 33.0 µM,99% (active)
same,growth inhibition,[2]; at 100.0 µM,97% (active)
same,growth inhibition,[3]; at 1.2 µM,43%
same,growth inhibition,[3]; at 3.7 µM,81% (active)
same,growth inhibition,[3]; at 11.0 µM,95% (active)
same,growth inhibition,[3]; at 33.0 µM,97% (active)
same,growth inhibition,[3]; at 100.0 µM,94% (active)
same,growth inhibition,[4]; at 1.2 µM,2%
same,growth inhibition,[4]; at 3.7 µM,6%
same,growth inhibition,[4]; at 11.0 µM,75% (active)
same,growth inhibition,[4]; at 33.0 µM,99% (active)
same,growth inhibition,[4]; at 100.0 µM,96% (active)
same,growth inhibition,[5]; at 1.2 µM,5%
same,growth inhibition,[5]; at 3.7 µM,10%
same,growth inhibition,[5]; [17],41%
same,growth inhibition,[5]; at 11.0 µM,37%
same,growth inhibition,[5]; at 33.0 µM,98% (active)
same,growth inhibition,[5]; [18],98% (active)
same,growth inhibition,[5]; at 50.0 µM,99.5% (active)
same,growth inhibition,[5]; at 100.0 µM,94% (active)
same,growth inhibition,[6]; at 1.2 µM,-1%
same,growth inhibition,[6]; at 3.7 µM,4%
same,growth inhibition,[6]; [17],16%
same,growth inhibition,[6]; at 11.0 µM,19%
same,growth inhibition,[6]; at 33.0 µM,99% (active)
same,growth inhibition,[6]; [18],98% (active)
same,growth inhibition,[6]; at 50.0 µM,99.5% (active)
same,growth inhibition,[6]; at 100.0 µM,96% (active)
same,growth inhibition,[7]; at 1.2 µM,1%
same,growth inhibition,[7]; at 3.7 µM,7%
same,growth inhibition,[7]; at 11.0 µM,25%
same,growth inhibition,[7]; at 33.0 µM,99% (active)
same,growth inhibition,[7]; at 100.0 µM,96% (active)
same,growth inhibition,[8]; [17],77% (active)
same,growth inhibition,[8]; [18],99% (active)
same,growth inhibition,[8]; at 50.0 µM,99.2% (active)
same,growth inhibition,[9]; at 1.2 µM,-6%
same,growth inhibition,[9]; at 3.7 µM,0%
same,growth inhibition,[9]; at 11.0 µM,16%
same,growth inhibition,[9]; at 33.0 µM,99% (active)
same,growth inhibition,[9]; at 100.0 µM,96% (active)
same,growth inhibition,[10]; [17],4%
same,growth inhibition,[10]; [18],98% (active)
same,growth inhibition,[10]; at 50.0 µM,99% (active)
same,growth inhibition,[11]; at 1.2 µM,-8%
same,growth inhibition,[11]; at 3.7 µM,-11%
same,growth inhibition,[11]; [17],0%
same,growth inhibition,[11]; at 11.0 µM,4%
same,growth inhibition,[11]; at 33.0 µM,99% (active)
same,growth inhibition,[11]; [18],99% (active)
same,growth inhibition,[11]; at 50.0 µM,99.5% (active)
same,growth inhibition,[11]; at 100.0 µM,91% (active)
same,growth inhibition,[12]; at 1.2 µM,2%
same,growth inhibition,[12]; at 3.7 µM,7%
same,growth inhibition,[12]; at 11.0 µM,65%
same,growth inhibition,[12]; at 33.0 µM,99% (active)
same,growth inhibition,[12]; at 100.0 µM,96% (active)
same,growth inhibition,[13]; at 1.2 µM,3%
same,growth inhibition,[13]; at 3.7 µM,8%
same,growth inhibition,[13]; at 11.0 µM,53%
same,growth inhibition,[13]; at 33.0 µM,99% (active)
same,growth inhibition,[13]; at 100.0 µM,95% (active)
same,growth inhibition,[14]; at 1.2 µM,21%
same,growth inhibition,[14]; at 3.7 µM,54%
same,growth inhibition,[14]; at 11.0 µM,94% (active)
same,growth inhibition,[14]; at 33.0 µM,99% (active)
same,growth inhibition,[14]; at 100.0 µM,95% (active)
same,growth inhibition,[15]; [17],49%
same,growth inhibition,[15]; [18],98% (active)
same,growth inhibition,[15]; at 50.0 µM,98.8% (active)
same,growth inhibition,[16]; at 1.2 µM,12%
same,growth inhibition,[16]; at 3.7 µM,26%
same,growth inhibition,[16]; at 11.0 µM,56%
same,growth inhibition,[16]; at 33.0 µM,99% (active)
same,growth inhibition,[16]; at 100.0 µM,95% (active)
NC(N)=NS(=O)(=O)c1ccc(Nc2c3ccccc3nc3c(C(=O)NC(CO)(CO)CO)cccc23)cc1,growth inhibition,[1]; at 1.2 µM,1%
same,growth inhibition,[1]; at 3.7 µM,9%
same,growth inhibition,[1]; at 11.0 µM,25%
same,growth inhibition,[1]; at 33.0 µM,66%
same,growth inhibition,[1]; at 100.0 µM,91% (active)
same,growth inhibition,[2]; at 1.2 µM,-1%
same,growth inhibition,[2]; at 3.7 µM,0%
same,growth inhibition,[2]; at 11.0 µM,0%
same,growth inhibition,[2]; at 33.0 µM,-1%
same,growth inhibition,[2]; at 100.0 µM,2%
same,growth inhibition,[3]; at 1.2 µM,1%
same,growth inhibition,[3]; at 3.7 µM,5%
same,growth inhibition,[3]; at 11.0 µM,15%
same,growth inhibition,[3]; at 33.0 µM,44%
same,growth inhibition,[3]; at 100.0 µM,85% (active)
same,growth inhibition,[4]; at 1.2 µM,2%
same,growth inhibition,[4]; at 3.7 µM,-1%
same,growth inhibition,[4]; at 11.0 µM,-2%
same,growth inhibition,[4]; at 33.0 µM,1%
same,growth inhibition,[4]; at 100.0 µM,4%
same,growth inhibition,[5]; at 1.2 µM,3%
same,growth inhibition,[5]; at 3.7 µM,9%
same,growth inhibition,[5]; [17],6%
same,growth inhibition,[5]; at 11.0 µM,27%
same,growth inhibition,[5]; at 33.0 µM,64%
same,growth inhibition,[5]; [18],94% (active)
same,growth inhibition,[5]; at 50.0 µM,70.8% (active)
same,growth inhibition,[5]; at 100.0 µM,89% (active)
same,growth inhibition,[6]; at 1.2 µM,-1%
same,growth inhibition,[6]; at 3.7 µM,-1%
same,growth inhibition,[6]; [17],1%
same,growth inhibition,[6]; at 11.0 µM,1%
same,growth inhibition,[6]; at 33.0 µM,3%
same,growth inhibition,[6]; [18],-13%
same,growth inhibition,[6]; at 50.0 µM,8.65%
same,growth inhibition,[6]; at 100.0 µM,13%
same,growth inhibition,[7]; at 1.2 µM,-1%
same,growth inhibition,[7]; at 3.7 µM,3%
same,growth inhibition,[7]; at 11.0 µM,3%
same,growth inhibition,[7]; at 33.0 µM,3%
same,growth inhibition,[7]; at 100.0 µM,10%
same,growth inhibition,[8]; [17],8%
same,growth inhibition,[8]; [18],-3%
same,growth inhibition,[8]; at 50.0 µM,-20.5%
same,growth inhibition,[9]; at 1.2 µM,2%
same,growth inhibition,[9]; at 3.7 µM,2%
same,growth inhibition,[9]; at 11.0 µM,4%
same,growth inhibition,[9]; at 33.0 µM,1%
same,growth inhibition,[9]; at 100.0 µM,1%
same,growth inhibition,[10]; [17],35%
same,growth inhibition,[10]; [18],3%
same,growth inhibition,[10]; at 50.0 µM,-9.45%
same,growth inhibition,[11]; at 1.2 µM,-1%
same,growth inhibition,[11]; at 3.7 µM,2%
same,growth inhibition,[11]; [17],-11%
same,growth inhibition,[11]; at 11.0 µM,2%
same,growth inhibition,[11]; at 33.0 µM,0%
same,growth inhibition,[11]; [18],15%
same,growth inhibition,[11]; at 50.0 µM,-5.3%
same,growth inhibition,[11]; at 100.0 µM,-2%
same,growth inhibition,[12]; at 1.2 µM,-1%
same,growth inhibition,[12]; at 3.7 µM,-2%
same,growth inhibition,[12]; at 11.0 µM,-1%
same,growth inhibition,[12]; at 33.0 µM,-1%
same,growth inhibition,[12]; at 100.0 µM,4%
same,growth inhibition,[13]; at 1.2 µM,-1%
same,growth inhibition,[13]; at 3.7 µM,0%
same,growth inhibition,[13]; at 11.0 µM,0%
same,growth inhibition,[13]; at 33.0 µM,0%
same,growth inhibition,[13]; at 100.0 µM,5%
same,growth inhibition,[14]; at 1.2 µM,-1%
same,growth inhibition,[14]; at 3.7 µM,1%
same,growth inhibition,[14]; at 11.0 µM,2%
same,growth inhibition,[14]; at 33.0 µM,2%
same,growth inhibition,[14]; at 100.0 µM,8%
same,growth inhibition,[15]; [17],12%
same,growth inhibition,[15]; [18],12%
same,growth inhibition,[15]; at 50.0 µM,15.7%
same,growth inhibition,[16]; at 1.2 µM,-3%
same,growth inhibition,[16]; at 3.7 µM,0%
same,growth inhibition,[16]; at 11.0 µM,-1%
same,growth inhibition,[16]; at 33.0 µM,2%
same,growth inhibition,[16]; at 100.0 µM,9%
